Records with an inconclusive call do not appear. The source made the active and inactive calls. The call rests on the fitted dose curve; in most records, active means well fitted activation curve with a large enough effect; inconclusive means small, poorly fitted or top-dose-only effect; inactive means flat fitted curve, though single readings scatter.
Assay: qHTS for Inhibitors of Cell Surface uPA Generation: Confirmatory Assay for Cherry-picked Compounds
Conditions: cell surface uPA activity generation, qHTS confirmation; series mostly up to 115 µM
Outline: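 RAW 264.7 cells at 4000/well, incubated overnight, then treated with compounds. After 24 h at 37 C, viability was read by ATPlite luminescence. An increase in signal indicates blocked uPA-dependent LF entry.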

Potency, inactive:
CCS(=O)(=O)N1CCC(C(=O)NCc2ccc(OC)cc2OC)CC1
CC(=O)Nc1nc2ccccc2[nH]1
CN(CCO)c1ccc(C(C(=O)c2ccccc2)c2ccc(N(C)CCO)cc2)cc1
CC(C)NC(=O)CN1CCC(c2nc3ccccc3[nH]2)CC1
COCCNS(=O)(=O)c1cc(OC)c(C)cc1C
Cc1cccc(NC(=O)C2CCCN(S(=O)(=O)c3ccc4[nH]c(=O)ccc4c3)C2)c1 (centres undefined)
CC1CCCCN1C(=O)CSc1nc2ncccc2[nH]1 (centres undefined)
Cc1ccc2nc(Nc3ccc(Cl)cc3)c3nncn3c2c1
COC(C[C@H](O)[C@H](C)[C@@H](O)COCc1ccccc1)OC
COc1ccc(S(=O)(=O)N2CCOCC2)cc1NC(=O)CN1C(=O)NC2(CCCC2)C1=O
COc1cc(NC(=O)CSc2nnc3ccc(-c4ccncc4)nn23)cc(OC)c1
CC1(NC(=O)CSc2nnc(-c3c[nH]c4ccccc34)n2C2CC2)CCS(=O)(=O)C1 (centres undefined)
CC(C)(C)S(=O)(=O)N1C[C@H]2CC/C=C\C/C(c3ccccc3)=C\2[C@@H]1CCO
COC(=O)[C@@]1(Cc2ccc(F)cc2)[C@H]2c3cc(C(=O)N(C)C)n(Cc4c(CO)[nH]cc(C)c4=O)c3C[C@H]2CN1C(=O)c1ccccc1
Cn1cc(SCC(=O)Nc2nccs2)c2ccccc21
Cc1nn(CC(=O)OCC(=O)NC(C)c2ccccc2)c(C)c1[N+](=O)[O-] (centres undefined)
CC(NC(=O)C1CCC(C(=O)NC(C)c2ccccc2)CC1)c1ccccc1 (centres undefined)
COc1ccc(CCNC(=O)Cn2c(=O)n(-c3cc(F)ccc3F)c(=O)c3sccc32)cc1OC
Cc1cc(C)cc(S(=O)(=O)c2cn(C)c3cc(N4CCN(C)CC4)c(F)cc3c2=O)c1
COc1ccc2[nH]cc(S(=O)(=O)c3ccc(C(C)C)cc3)c(=O)c2c1
COc1ccccc1CN1CC(C(=O)NCc2cccc(C)n2)CCC1=O (centres undefined)
CN1CCN(c2ccc(S(=O)(=O)N3CCOCC3)cc2NC(=O)CSCc2ccccc2)CC1
O=C(NNC(=O)c1ccc2ccccc2c1)Nc1ccc(F)cc1
O=C(N/C(=C\c1cccc([N+](=O)[O-])c1)C(=O)N1CCOCC1)c1ccc([N+](=O)[O-])cc1
CCOC(=O)c1c(C)oc2ccc(OC(=O)COc3c(F)c(F)c(F)c(F)c3F)cc12
CCC(C(=O)NCc1ccc(C)cc1)c1ccccc1 (centres undefined)
Cc1nc(NC2CCCCC2)c2nnn(Cc3ccccc3Cl)c2n1
CC1CC(=O)Nc2ccccc2N1C(=O)Cn1cnc2ccc(Br)cc2c1=O (centres undefined)
Cc1cccc(C)c1NC(=O)c1c(O)c2ccccc2[nH]c1=O
O=C(O)COc1ccccc1/C=N/NC(=O)CNC(=O)c1ccco1
O=C(COC(=O)/C=C/c1cccc(F)c1)Nc1ccccc1
COc1ccc(N(C(C)C(=O)NN=C2CCCC2)S(C)(=O)=O)cc1 (centres undefined)
CCc1nnc(NC(=O)CSc2nnnn2-c2cccc(C(C)=O)c2)s1
COc1ccc(CNC(=O)C2CCC(CNS(=O)(=O)c3ccc(C)cc3)CC2)cc1 (centres undefined)
CN(C)S(=O)(=O)c1ccc(NC(=O)COC(=O)CC2CC3CCC2C3)cc1 (centres undefined)
COc1ccc(-c2cc3nc(-c4ccccc4)cc(N4CCCC(O)C4)n3n2)cc1 (centres undefined)
O=C(NCCCN1CCCC1=O)c1cccc(Oc2ccccc2)c1
CCC(=O)N(Cc1cc2ccc(C)cc2[nH]c1=O)c1ccccc1OC
O=C1OCC/C1=C\c1ccc(O)cc1

From PubChem BioAssay AID720519 (National Center for Advancing Translational Sciences (NCATS), 2013)
